Compound activity deposited in PubChem by National Center for Advancing Translational Sciences (NCATS).
G9a inh – blocks human histone lysine methyltransferase G9a; Q96KQ7; G9a H3K9 monomethylation, AlphaScreen, 2 h; Potency, µM (series often up to 102 µM), for the others: at the top dose activity, negative = inhibition, hits mostly inhibitors; hit rate 8.8% among 350,000; AID 504332; also: potency is read from the fitted curve at half-maximal effect; % is scaled to controls: 0 for no effect and ±100 for the full control effect; nearly all actives have a fitted effect of over 75% in size
Target sequence (Q96KQ7 913-1193 limits assumed): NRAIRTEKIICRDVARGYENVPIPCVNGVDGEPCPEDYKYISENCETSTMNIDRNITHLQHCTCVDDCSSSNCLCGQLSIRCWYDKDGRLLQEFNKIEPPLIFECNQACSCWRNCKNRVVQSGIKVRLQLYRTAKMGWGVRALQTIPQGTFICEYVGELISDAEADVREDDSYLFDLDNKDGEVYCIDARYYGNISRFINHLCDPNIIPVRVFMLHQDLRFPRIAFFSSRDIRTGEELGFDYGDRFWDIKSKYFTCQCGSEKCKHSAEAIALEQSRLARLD
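G9a (20 nM) was preincubated 15 min with compound, then reacted 2 h at room temperature with 500 nM biotin-H3K9 peptide and 20 µM SAM. Monomethyl-H3K9 detected by AlphaScreen using anti-H3K9me1 antibody.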
BAZ2B inh – blocks human BAZ2B; Q9UIF8; hit rate 4.4% among 360,000; AlphaScreen BAZ2B-H3K14Ac peptide displacement; Potency, µM (top dose mostly 114 µM), for the others: at the top dose activity change, negative = inhibition, actives largely listed as inhibitors; also: potency is read from the fitted curve at half-maximal effect; % is scaled to controls: 0 for no effect and ±100 for the full control effect; nearly all actives have a fitted effect of over 60% in size
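Compounds, titrated to a top concentration of 110 uM, were incubated 30 min at room temperature with preformed BAZ2B/acetyl-K14 H3 peptide complex (50 nM each). Proximity signal was measured by AlphaScreen after 20 min with beads.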
HP1b chromo inh – blocks HP1-beta chromodomain binding to methylated histone tails. P83916. AlphaScreen HP1-beta / biotin-H3K9me3 peptide binding. Potency, µM (highest dose often 114 µM), for inactives: top-dose activity change, negative = inhibition, hits mostly inhibitors. hit rate 0.56% among 390,000. AID 540317; also: potency is read from the fitted curve at half-maximal effect; nearly all actives have a fitted effect of over 70% in size
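HP1-beta protein (50 nM final) preincubated 30 min at room temperature with biotinylated H3(1-18)K9me3 peptide (50 nM) in PBS pH 7.4, 0.01% Tween-20, then compound added for 30 min. AlphaScreen streptavidin donor/nickel chelate acceptor beads (10 ug/mL final), 30 min dark, luminescence read.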
PI5P4K alpha inh – blocks human PI5P4K alpha kinase activity. max response, %. P48426. hit rate 1.2% among 330,000. PI5P4Kalpha enzyme, ADP-Glo luminescence, 60 min; hits give low values; active = max response of -50% or lower; inconclusive = between -30% and -50%; inactive = -30% or higher; also: value at the top dose of about 77 µM; % is scaled to controls: 0 for no effect and ±100 for the full control effect
Target sequence (P48426 whole entry, looked up): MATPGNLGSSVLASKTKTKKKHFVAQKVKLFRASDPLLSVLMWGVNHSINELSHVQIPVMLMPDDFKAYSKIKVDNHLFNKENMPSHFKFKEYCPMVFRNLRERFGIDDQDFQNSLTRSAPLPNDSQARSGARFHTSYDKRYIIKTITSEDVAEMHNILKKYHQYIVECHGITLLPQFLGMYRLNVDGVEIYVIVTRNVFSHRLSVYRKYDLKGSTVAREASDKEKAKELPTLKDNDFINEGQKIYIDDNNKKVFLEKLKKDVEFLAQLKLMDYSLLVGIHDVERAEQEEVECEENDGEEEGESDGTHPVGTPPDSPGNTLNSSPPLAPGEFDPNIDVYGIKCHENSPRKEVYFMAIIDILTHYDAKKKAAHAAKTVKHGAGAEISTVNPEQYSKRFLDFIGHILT
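qHTS, 1536-well: enzyme/substrate mix, compound by pin tool, 5 microM ATP final; RT 60 min; ADP-Glo reagents 1 (45 min) then 2 (30 min); luminescence.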
JMJD2A Tudor inh – inhibitors of human JMJD2A Tudor domain; Potency, µM (highest dose often 114 µM), inactives show at the highest dose activity change, negative = inhibition, hits mostly inhibitors; O75164; AID 504339; AlphaScreen JMJD2A-Tudor / H3K4me3 peptide binding; hit rate 4.4% among 390,000; also: potency is read from the fitted curve at half-maximal effect; % is scaled to controls: 0 for no effect and ±100 for the full control effect; nearly all actives have a fitted effect of over 50% in size
PLK1 PBD inh – blocks phosphopeptide binding to human PLK1 polo-box domain; Plk1 PBD binding of FITC phosphopeptide, fluorescence polarization; Potency, µM, for inactives: max response, negative = inhibition, usual class: inhibitors; hit rate 2.8% among 360,000; also: potency is read from the fitted curve at half-maximal effect; series mostly up to about 57 µM; % is scaled to controls: 0 for no effect and ±100 for the full control effect; nearly all actives have a fitted effect of over 65% in size
* = called active by the depositor; ? = inconclusive; / = no result given; ! = not active in a repeat; [ ] = another dose, or the depositor's remark. Hits are enriched below; roughly 12% of the tested compounds scored in any of these assays. Unless noted, calls follow the shape of the dose curve; as a rule, active = well fitted curve in the direction sought with a large enough effect; inconclusive = small, poorly fitted or top-dose-only effect, or another doubt; inactive = no such curve, though single readings can be large; an effect the other way counts as inactive or inconclusive.

SMILES	G9a inh	BAZ2B inh	HP1b chromo inh	PI5P4K alpha inh	JMJD2A Tudor inh	PLK1 PBD inh
Cc1oc(/N=C/c2ccccc2)c(C#N)c1C	?	-31%	-2%	3	-7%	-12%
CCc1ccc([C@H]2[C@@H]3C(=O)C[C@@H]4C(=O)NC(=O)[C@@H]4[C@@H]3CN2S(=O)(=O)c2ccc(C)cc2)cc1	/	/	/	7	/	-2%
Cc1cc2cc(CCNC(=O)c3ccc(Br)o3)c(=O)[nH]c2cc1C	18µM*	-23%	32%	-6	-22%	-16%
CCOc1ccc(/C=C2\SC(=S)N(NS(=O)(=O)c3ccccc3)C2=O)cc1OC	/	?	-9%	-5	?	-28%
N=c1c2c(ncn1Cc1ccco1)Oc1ccc3ccccc3c1C2c1ccccc1 (stereo not drawn)	?	45µM*	?	-21	?	2%
O=C(CSc1ccc2c(c1)OCCO2)N1CCN(c2ccccc2O)CC1	50µM*	-25%	10%	-13	-25%	-4%
O=C(NNc1nc(=O)c2cccnc2s1)c1ccccc1O	50µM*	/	-5%	-68*	50µM*	27µM*
Cc1nnc(SC(C)C(=O)Nc2ccc(Cl)cn2)n1Cc1ccccc1 (stereo not drawn)	5%	9%	52%	/	-6%	-9%
Cc1nc2nc(-c3ccc(Cl)cc3Cl)nn2c(C)c1CCC(=O)Nc1ccc(F)cc1	6%[59 µM]	-4%	25%	/	-5%	/
Cc1ccccc1Nc1cc2ccccc2c(=O)[nH]1	?	-35%	-9%	-10	45µM*!	?
C[n+]1cnn2c1SCC1(COC1)C2	35µM*	-2%	4%	/	25µM*	8%
CN(C)c1ccc(-c2nnn(CC(=O)Nc3ccccc3N3CCOCC3)n2)cc1	50µM*	?	-18%	/	?	-1%
COc1ccc(/C=C2\Sc3ccc(C(=O)N4CCN(Cc5ccccc5)CC4)cc3N(C)C2=O)cc1OC	71µM*	?	-28%[57 µM]	3	?	-12%
CCOC(=O)c1sc(NC(=O)CCCCl)nc1C	50µM*	6%	29%	-2	4%	6%
CN(C)S(=O)(=O)c1ccc(NC(=O)CN2CCCc3ccccc32)cc1	40µM*	?	-19%	5	?	-12%
O=c1cc(CN2CCN(c3ccccn3)CC2)nc2sccn12	-41%	-21%	6%	-2	-23%	-17%
NCc1oc(-c2ccccc2)cc1C(=O)O	50µM*	-2%	7%	3	-20%	-12%
COc1ccc(Cn2c(CCC(=O)NCc3ccc(Cl)cc3)nc3cccnc32)cc1	17%[59 µM]	17%	72%	/	-25%	/
Fc1ccc(NC(=S)Nc2nccs2)cc1	?	-14%	-28%	0	-21%	?
CC(=O)Nc1ccc(NC(=O)c2cc([N+](=O)[O-])cc([N+](=O)[O-])c2)cc1	50µM*	?	27%	-5	-29%	-6%
CCCC1CC(C)(/C(C)=N\NC(N)=S)OC1=O (stereo not drawn)	14%[0.501 µM]	5%	44%	-4	-1%	2%
CN(C)CCCOC(=O)COc1ccc(C(C)(C)C)cc1	-40%[59 µM]	-1%	18%	4	-9%	-8%
COc1ccc(CCNC(=O)c2cccc(-n3c(C)nc4cccnc43)c2)cc1OC	4%[59 µM]	-4%	37%	/	-2%	/
CCCCCCn1c(SCC#N)nc2ccccc2c1=O	/	/	60%[57 µM]	/	15%[57.1 µM]	/
Cc1ccccc1/C=C/C(=O)c1ccc([N+](=O)[O-])o1	-8%[2.33 µM]	35µM*	?	-10	?	?
SMILES	G9a inh	BAZ2B inh	HP1b chromo inh	PI5P4K alpha inh	JMJD2A Tudor inh	PLK1 PBD inh
Nc1nc(N)c2nc(-c3ccccc3)c(N)nc2n1	-4%[59 µM]	12%	22%	?	-20%	-12%
C=CC[n+]1c(C)csc1Nc1ccc(C)cc1	50µM*	32µM*	?	0	?	-18%
Cc1nn(-c2ccccc2)c(OC(=O)c2ccccc2Br)c1S(=O)(=O)c1ccccc1	-43%[59 µM]	?	15%	/	-30%	/
COc1cn(-c2ccccc2)nc1C(=O)Nc1ccc(C)cc1	-3%	-4%	14%	-1	-16%	-6%
O=C(Nc1ccc(S(=O)(=O)N2CCCC2)cc1)c1cccc(OC(F)F)c1	35µM*	7%	19%	-3	-18%	-3%
CCN1CCC(N(Cc2ccc3c(c2)OCO3)C(=O)Nc2cc(F)ccc2F)CC1	-40%[59 µM]	-15%	41%	/	-22%	/
CCC(C)c1ccccc1OCCCN(C)Cc1ccccc1 (stereo not drawn)	11µM*	?	17%	-1	7.1µM*	-4%
COc1ccccc1Nc1c2c(nc3ccc(NC(=O)c4ccc(OC)c(OC)c4)cc13)CCCC2	14µM*	?	-17%	/	?	/
Cc1ccc(NC(=S)Nc2cccc3ccccc23)cc1F	/	-35%	-9%	-5	-20%	-12%
CC(=O)N[C@H](Cc1c[nH]c2ccccc12)C(N)=O	-1%[2.33 µM]	/	/	/	/	/
Cc1cc(F)ccc1S(=O)(=O)Nc1ccc(O)c(Sc2ncn[nH]2)c1	40µM*	-1%	-6%	-15	-29%	-24%
COc1ccccc1NCC(=O)N/N=C(\C)c1cccs1	39%[59 µM]	?	?	-17	35µM*	24µM*
COc1ccc(CN(Cc2ccccc2)S(=O)(=O)c2ccccc2)cc1COc1ccc(NC(C)=O)cc1	/	/	/	/	-31%	/
COc1ccc(C(=O)/C=C/c2cn(CC(O)CN3CCc4ccccc43)c3ccccc23)cc1OC (stereo not drawn)	?	10µM*	-32%	/	20µM*	/
CCc1ccc(C2c3c(oc4ccc(F)cc4c3=O)C(=O)N2c2nc(C)c(C(=O)OC)s2)cc1 (stereo not drawn)	2%[59 µM]	2%	39%	/	6%	/
COc1ccccc1NC(=O)CC(=O)c1ccccc1	18%	8%	18%	-16	?	30µM*
Cc1[nH]c2ccccc2c1N=Nc1cc(C(=O)O)cc(C(=O)O)c1	35µM*	?	-11%	-9	-21%	-9%
COc1ccc2c(c1)-c1nc(/N=C/c3ccc(O)cc3)sc1CC2	?	50µM*	-16%	-4	?	-10%
O=C(Oc1ccccc1)N1CCC[C@@]2(CCN(c3ncccn3)C2)C1	-6%[12.7 µM]	/	/	/	/	/
Nc1cc(S(=O)(=O)Nc2ccccc2Cl)ccc1N1CCOCC1	?	4%	34%	0	-6%	1%
CCN(CC)C(=O)N1CCN(C)CC1	14µM*!	?	-19%	-3	56µM*	-6%
